PLK1 PBD block: blocks phosphopeptide binding to human PLK1 polo-box domain; actives 2.8% (n = 360,000); AID 720504; P53350; Potency, µM, inactives show max response, negative = inhibition, most hits filed as inhibitors; Plk1 PBD binding of FITC phosphopeptide, fluorescence polarization; note: series mostly up to about 57 µM; nearly all actives have a fitted effect of over 65% in size
Target sequence (P53350 whole entry, looked up, the tested form may be a part): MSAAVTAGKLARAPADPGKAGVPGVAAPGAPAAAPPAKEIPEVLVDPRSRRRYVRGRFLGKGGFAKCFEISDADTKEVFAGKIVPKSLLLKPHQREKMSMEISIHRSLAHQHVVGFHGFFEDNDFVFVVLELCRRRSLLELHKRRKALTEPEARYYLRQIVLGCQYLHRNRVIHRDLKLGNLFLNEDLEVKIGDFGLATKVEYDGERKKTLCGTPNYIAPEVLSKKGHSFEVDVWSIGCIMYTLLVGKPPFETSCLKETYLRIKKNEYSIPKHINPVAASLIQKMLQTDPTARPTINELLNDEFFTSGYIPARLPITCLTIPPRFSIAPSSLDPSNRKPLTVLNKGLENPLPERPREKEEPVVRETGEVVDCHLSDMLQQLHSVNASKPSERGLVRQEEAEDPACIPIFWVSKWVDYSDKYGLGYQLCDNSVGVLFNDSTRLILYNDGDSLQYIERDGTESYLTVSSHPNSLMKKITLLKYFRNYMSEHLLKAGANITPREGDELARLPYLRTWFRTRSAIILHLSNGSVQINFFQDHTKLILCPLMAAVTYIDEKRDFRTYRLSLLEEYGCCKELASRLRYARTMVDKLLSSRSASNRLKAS
ALDH1A1 block: ALDH1A1 (human) enzyme inhibition; P00352; Potency, µM (titrated, usually from 75.3 µM), for the others: top-dose activity, negative = inhibition, actives largely listed as inhibitors; Purified ALDH1A1, NADH fluorescence, propionaldehyde substrate; actives 7.3% (n = 220,000); active = well fitted inhibition curve with a large enough effect, not every such curve was filed as active; inconclusive = small, poorly fitted or top-dose-only effect, or another doubt; inactive = no such curve, though single readings can be large or run the other way;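 note: plate controls were no enzyme wells and a reference inhibitor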
Gal4-VP16 FLuc: counter-screen for ROR gamma inhibitors: Gal4-VP16 reporter; Drosophila S2 Gal4-VP16 UAS-luciferase, luminescence, 20 h; Potency, µM (series often up to 53.6 µM), without a hit: top-dose activity, negative = inhibition, usual class: inhibitors; actives 3.5% (n = 310,000); AID 2546;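 note: Gal4-VP16 expression switched on by copper sulfate through the metallothionein promoter; nearly all actives have a fitted effect of over 50% in size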
Sfp inh: blocks B. subtilis Sfp PPTase activity; Q9F4F7; Biochemical Sfp PPTase activity, qHTS; Potency, µM, inactives show largest response in the series, negative = inhibition, usual class: inhibitors; actives 3.5% (n = 310,000); AID 1490;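 note: the enzyme is Sfp with the accession as filed and its product quenches rhodamine fluorescence; 0% = enzyme reaction without inhibitor and -100% = no enzyme wells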
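Reaction rates are the 30-min fluorescence difference (ex 525, em 598 nm) in wells containing 15 nM Sfp, 5 uM rhodamine-CoA and 12.5 uM BHQ-2-YbbR at pH 7.6 with 10 mM MgCl2.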
RORg inh: blocks mouse ROR gamma transcriptional activity; Drosophila S2 Gal4-RORgamma UAS-luciferase reporter, 20 h; P51450; actives 5.4% (n = 310,000); Potency, µM (highest dose often 53.6 µM), for the others: top-dose activity change, negative = inhibition, most hits filed as inhibitors; note: nearly all actives have a fitted effect of over 60% in size
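ROR gamma transcriptional activity was tracked as Gal4-UAS luciferase output in stably transfected Drosophila Schneider cells, with compound added 1 hr before 700 uM copper sulfate induction and a 20 hr ambient-temperature incubation.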
Starred values were filed as active, the others as inactive; u = inconclusive; x = no result given; ! = a repeat was not active; [ ] = another dose, or the depositor's remark. Sampled rows, rich in hits. Any-hit rate of the full collection: about 12%. Unless noted, calls come from the whole dose curve; as a rule, active = well fitted curve in the direction sought with a large enough effect; inconclusive = small, poorly fitted or top-dose-only effect, or another doubt; inactive = no such curve, though single readings can be large; an effect the other way counts as inactive or inconclusive. Unless noted, % is set by controls: 0 for no effect and ±100 for the full control effect; potency is the fitted concentration of half-maximal effect.

SMILES	PLK1 PBD block	ALDH1A1 block	Gal4-VP16 FLuc	Sfp inh	RORg inh
Cc1ccc(S(=O)(=O)N(C)CC(=O)N2CCCCCC2)cc1	-1%	x	-14%	7%	23%
COc1ccccc1NS(=O)(=O)c1cc(N2Cc3ccccc3C2=N)ccc1N1CCOCC1	21µM*	8.9µM*	-15%	u	-3%
CCC(=O)c1ccc(N2CCN(C(=O)Cc3ccccc3)CC2)c(F)c1	-25%	u	u	-21%	u
Nc1ccccc1-n1nc2ccc3ccccc3c2n1	-7%	x	x	x	x
CC(C)C1NC(=S)N(C2CCCCC2)C1=O (stereo unspecified)	-12%	-23%	u	0%	6.3µM*
CCOC(=O)[C@]12CCC=C1N(CCC1=CCCCC1)C(=O)[C@H](CC(=O)NCCCCc1ccccc1)C2	-9%	x	x	x	x
O=C(/C=C/c1ccco1)N(Cc1cccc(Br)c1)C1CCS(=O)(=O)C1 (stereo unspecified)	-18%	x	7%	u	10%
COc1ccc(-n2c(=O)cnc3cnc(Oc4ccccc4)nc32)cc1	x	u	-1%	16%	11%
CO[C@@H]1COC(=O)[C@H](COCc2ccccc2)NC(=O)C/C=C\[C@@H](C)[C@H](OC)COC(=O)[C@@H](C)NC(=O)C/C=C\[C@H]1C	x	3%[13.5 µM]	-4%[10 µM]	12%	27%[10 µM]
COc1ccc(N2C(=O)c3ccccc3NC(=O)C2C(=O)NCC(C)C)cc1 (stereo unspecified)	-2%	x	x	x	x
C/C(=N\NC(=O)C1CC1)c1ccc(Cl)cc1	-12%	8%	-12%	1%	32%
O=C(CSc1nnc(SCc2ccccc2)s1)N/N=C/C=C\c1ccco1	u	18µM*	u	11µM*	-20%
O=C(O)Cn1c(O)c(C=Nc2ccccc2)sc1=S	-3%	28µM*!	3%	-4%	-18%
Cc1ccc(S(=O)(=O)CCC(=O)Nc2cccc(C)c2)cc1	-1%	4%	-6%	0%	-3%
COc1ccc(CC(=O)NCc2n[nH]c(=S)n2-c2ccc(Br)cc2)cc1	u	-2%	-1%	15%	-25%
CCCc1nc2oc3c(OC)ncnc3c2c2c1COC(C)(C)C2	-6%	0.89µM*	2%	16%	-1%
CCOC(=O)c1c(C)[nH]c(C(=O)COC(=O)COc2ccccc2C=O)c1C	19µM*	u	6%	-10%	-8%[10 µM]
CCCC(=O)OCCNc1cc(Sc2nccn2C)c2nonc2c1[N+](=O)[O-]	2.4µM*	u	5µM*	35µM*	5.6µM*
O=C(Cn1c(O)c(N=NC(=O)c2ccncc2)c2ccccc21)Nc1ccccc1	-4%	x	-1%	-23%	-11%
Cc1nn(C)c(C)c1/C=N/NC(=O)c1csc2ccccc12	-14%	22µM*	7%	14%	-15%
COc1ccc(OCCC(=O)OCC(=O)NCCC2=CCCCC2)cc1	-9%	13µM*	3%	4%	-10%
CO/N=C/c1ccc(Oc2ccc(C)cc2)c([N+](=O)[O-])c1	12µM*	u	u	-10%	u
COc1ccc(Cl)cc1-n1c(=S)sc2c(=O)[nH]c(SCC(=O)C(C)(C)C)nc21	u	x	-3%	-5%	26%
CC(C)c1ccc(/C=N/n2c(-c3ccccc3)n[nH]c2=S)cc1	-16%	x	3.2µM*	-8%	4µM*
O=C(Oc1ccccc1)N1CCC2(CC1)CCN(c1ccncc1)CC2	x	u	-10%	14%	-11%
SMILES	PLK1 PBD block	ALDH1A1 block	Gal4-VP16 FLuc	Sfp inh	RORg inh
O=c1cnc2cnc(N3CCNCC3)nc2n1C1CC1	x	u	-7%	27%	17%
CC(C(=O)O)N1C(=O)/C(=C/c2cccn2C)SC1=S (stereo unspecified)	41%	5%	-3%	56µM*	-13%
Cc1ccc2c(c1)c1ncnc(N3CCOCC3)c1n2C	-1%	u	4%	16%	14%
O=C(COc1cnc2ccccc2n1)NCCC1=CCCCC1	-9%	11µM*	1%	10%	11%
COc1ccc(-c2sc(Nc3ccccc3)n[n+]2-c2ccc(F)cc2)cc1Br	u	x	0%	15%	-43%
Cc1ccc(NC(=O)CSc2nc3ccccc3c(=O)n2CCCC(=O)NCC2CCCO2)cc1 (stereo unspecified)	27µM*	x	-6%	8%	5%
C=CCC1(C)OC=Cc2nc3cc(Cl)c(Cl)cc3nc21 (stereo unspecified)	x	u	-6%[10 µM]	0%	26%[10 µM]
CCOc1ccc(S(=O)(=O)Nc2cc(Sc3ncn[nH]3)c3oc(=O)sc3c2)cc1	x	-1%	u	7.9µM*	u
O=C(Cn1c2ccccc2c(=O)c2ccccc21)N/N=C/c1cc([N+](=O)[O-])ccc1N1CCCCCC1	-1%	5%	0%	11µM*	4%
CCC(C)c1ccc(S(=O)(=O)N2CCN(C(=O)c3ccc(Cl)c(S(=O)(=O)N4CCOCC4)c3)CC2)cc1 (stereo unspecified)	-2%	x	x	x	x
COc1ccc2c(c1)C(c1ccc(C)cc1)CC(=O)O2 (stereo unspecified)	x	3%[120 µM]	20%[96.6 µM]	12%	2%[96.6 µM]
CSc1ccccc1C(=O)OCC(=O)Nc1cccnc1Cl	-3%	x	x	x	x
CN1CCN(c2nc(-c3ccccc3O)nc3ccccc23)CC1	-5%	x	-14%	-2%	8.9µM*
Cc1ccc(CN(CC(O)COc2cccc3[nH]cc(C)c23)C(C)(C)C)cc1 (stereo unspecified)	1%	x	-20%	-18%	-9%
COc1cccc(N2CCN(C(=S)NCCc3ccccc3)CC2)c1	-12%	-4%	u	12%	25µM*
CCn1c(SCC(=O)N2CCN(c3ccc(Cl)cc3)CC2)nc2ccccc2c1=O	0%	0%	6%	-13%	10%
CCOc1ccc(N2C(=O)CC(SCc3nc4ccccc4[nH]3)C2=O)cc1 (stereo unspecified)	-13%	4.5µM*	u	-26%	11µM*
C=C(C)Cn1c2ccc(NC(=O)NCc3ccc(F)cc3)cc2c(=O)n1C	-21%	x	x	x	x
CSc1nc2ccc3nc(NC(=O)c4cccs4)sc3c2s1	-2%	14%	-4%	15%	6.3µM*
O=C(Nc1ccc2c(c1)OCO2)C1Cc2c(-c3ccccc3Oc3ccccc3)ccnc2O1 (stereo unspecified)	0%	x	x	x	x
CC[n+]1c(C=C2C=C(C)OC(C)=C2)sc2ccccc21	-19%	u	10µM*	1%	u
